What is called AC50 is the concentration at which the activity in the assay is half-maximal.

Records with an inconclusive call do not appear. Some structures have more than one record in an assay (separate samples or runs), and their calls can disagree. Active and inactive are the calls of the source. How the source made its calls, unless noted: active means hit-call score of the fitted dose curve at least 0.9, where 1 is the maximum; inactive means score below 0.9.

The source of these data is PubChem BioAssay (EPA / NIEHS).

Experiment [1] is described as follows: CCTE_Simmons_MITO_max_resp_rate: CCTE's HepG2 Seahorse XF Respirometric Screening Assay at Maximal Respiratory State [uncoupled], Simmons Lab (AID 2284002). The note with it: actives raise or lower the signal. Summed up:
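HepG2, Seahorse XF96, maximal OCR post-FCCP. Cpd 125 nM–100 uM final (7 conc), n=3 biological. Kinetic reads every 6 min (3 min mix/3 min measure) over 72 min; fit bidirectional vs DMSO.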

Experiment [2] is described as follows: CCTE_Simmons_MITO_inhib_resp_rate: CCTE's HepG2 Seahorse XF Respirometric Screening Assay at Inhibited Respiratory State [full ETC block], Simmons Lab (AID 2284006). The settings on record: actives raise or lower the signal. Summed up:
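This endpoint is the respiration rate remaining after rotenone/antimycin A block, in HepG2 cells on a Seahorse XF96. Chemicals spanned 125 nM–100 uM final, in three biological replicates. OCR was read every 6 minutes for 72 minutes and compared with DMSO vehicle.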

Experiment [3] can be described thus: CCTE_Shafer_MEA_acute_spike_number: CCTE's Neural Acute Assay for Total Number of Spikes, Shafer Lab (AID 2284008).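 On AC50: curve fitted for decrease in spike count so AC50 reflects inhibitors.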 Summed up: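 Rat cortical cultures, DIV 13/15, 37 C. 40 min baseline rec, cpd 0.03-40 uM, 40 min post-dose rec. Band-pass 300-5000 Hz, spike threshold 8x rms; % change in spike count per well, DMSO neg ctrl, loss-of-signal fit.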
Experiment [4] is described as follows: CCTE_Shafer_MEA_acute_firing_rate_mean: CCTE's Neural Acute Assay for Mean Firing Rate, Shafer Lab (AID 2284009).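 Further: analyzed for loss of signal so actives lower firing rate relative to DMSO.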 Summed up: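 Primary rat cortical neurons on 16-electrode MEA wells were exposed on DIV 13 or 15 to compound (0.03-40 uM). Spike counts per recording time, averaged over electrodes, were compared between 40-min baseline and 40-min post-exposure recordings as percent change.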

Experiment [5] can be described thus: CCTE_Harrill_HTTr_Viability_MCF7: CCTE's 6-hour Cell Viability Assessment for the High-Throughput Transcriptomics (HTTr) Platform, in MCF-7 cells cultured in DMEM + 10% fetal bovine serum, Harrill Lab (AID 2284010). Summed up:
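Propidium iodide exclusion, imaged by high-content analysis, gauged viability after a six-hour exposure across eight concentrations. Cells were MCF-7 grown in DMEM with 10% fetal bovine serum; fits run in both directions against DMSO.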

The nature of experiment [6]: CCTE_Harrill_HTTr_Apoptosis_MCF7: CCTE's 6-hour Apoptosis Assessment for the High-Throughput Transcriptomics (HTTr) Platform, in MCF-7 cells cultured in DMEM + 10% fetal bovine serum, Harrill Lab (AID 2284011). Summed up:
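Read-out: CellEvent Caspase 3/7 Green signal by high content imaging, gain-of-signal indicating apoptosis. MCF-7 cells, DMEM + 10% FBS, eight-point dilution series, 6 h exposure. Curves fitted bidirectionally relative to DMSO negative control.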

Experiment [7] can be described thus: CCTE_Harrill_HTTr_CellCount_MCF7: CCTE's Cell Proliferation Assessment for the High-Throughput Transcriptomics (HTTr) Platform, Harrill Lab (AID 2284012; active means hit-call score of the fitted dose curve at least 0.9, where 1 is the maximum;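 further: cells exposed to compound for six hours; intended direction is loss of nuclei count meaning fewer cells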). Summed up:
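Cell count from high-content imaging of Hoechst-labeled nuclei serves as viability/growth readout. Chemicals were applied to MCF-7 cells in eight concentrations for six hours, with fitting in both directions relative to DMSO.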

Experiment [8] in a line: CCTE_Shafer_MEA_acute_burst_number: CCTE's Neural Acute Assay for Single-Electrode Bursts, Shafer Lab (AID 2284013). Summed up:
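Primary rat cortical neurons on 16-electrode MEA wells, DIV 13 or 15, exposed to compound (0.03-40 uM; ≥3 wells); 40-min recordings at 37 C before and after treatment. Burst count expressed as percent change from baseline, DMSO as negative control.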

Experiment [9] is described as follows: CCTE_Shafer_MEA_acute_per_burst_spike_number_mean: CCTE's Neural Acute Assay for Average Number of Spikes Per Burst, Shafer Lab (AID 2284015).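 Further: hits are decreases in mean spikes per burst versus baseline.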 Summed up: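 Rat primary cortical neurons on 48-well MEAs (DIV 13 or 15) were treated with 0.03-40 uM compound at 37 C. Mean spikes per burst over 40 min were recorded before and after exposure and expressed as percent change from baseline, relative to DMSO.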

The nature of experiment [10]: CCTE_Shafer_MEA_acute_interburst_interval_mean: CCTE's Neural Acute Assay for Mean Interburst Interval, Shafer Lab (AID 2284016).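 Further: percent change of mean interburst interval versus each well's own pre-dose baseline; curves fitted for decrease in interburst interval relative to DMSO.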 Summed up: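 Rat primary cortical neurons on 48-well MEAs at DIV 13 or 15 were exposed acutely to 0.03-40 uM. Spikes detected at 8x rms noise, 37 C. Mean interburst interval from 40 min recordings expressed as percent change from 40 min pre-treatment baseline.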

Experiment [11] is described as follows: CCTE_Shafer_MEA_acute_burst_percentage_mean: CCTE's Neural Acute Assay for Percentage of Spikes in a Burst, Shafer Lab (AID 2284017).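 On AC50: curve fitted for loss of signal so potency reflects decreased burst percentage.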 Summed up:
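Primary rat cortical neurons on 48-well MEA plates, treated on DIV 13 or 15 at 0.03-40 uM. Spikes detected at 8x rms noise at 37C; percent change from 40-min baseline to 40-min post-dose recording, fitted versus DMSO.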

The nature of experiment [12]: CCTE_Shafer_MEA_acute_burst_percentage_std: CCTE's Neural Acute Assay for Standard Deviation of Burst Percentage, Shafer Lab (AID 2284018).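 Further: fitted in the negative direction so actives lower burst percentage SD.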 Summed up: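 Value is percent change from baseline in the across-electrode SD of spikes-in-bursts percentage, wells with >/= 10 active electrodes. Acute 40-min exposure to 0.03-40 uM on DIV 13 or 15 rat cortical cultures, recorded at 37 C after 40-min baseline.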

Experiment [13] in a line: CCTE_Shafer_MEA_acute_per_network_burst_spike_number_mean: CCTE's Neural Acute Assay for Average Number of Spikes in a Network Burst, Shafer Lab (AID 2284019).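 On AC50: curve fitted for loss of signal so actives reduce spikes per network burst.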 Summed up: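 Percent change from baseline in mean spikes per network burst, spikes detected at 8x rms noise. Each compound at 0.03-40 uM in at least three wells of rat cortical cultures, recorded 40 min before and 40 min during exposure.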

Experiment [14] in a line: CCTE_Shafer_MEA_acute_per_network_burst_electrodes_number_mean: CCTE's Neural Acute Assay for Mean Number of Electrodes in a Network Burst, Shafer Lab (AID 2284021).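 Further: curves fitted for decreases only so hits reduce electrodes per burst.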 Summed up:
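Readout: % change in mean electrodes active per network burst, post- vs pre-treatment, each well. Spikes detected at 8x rms noise after 300-5000 Hz band-pass; rat cortical cultures, DIV 13/15, compounds 0.03-40 uM, DMSO baseline.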

Experiment [15] is described as follows: CCTE_Shafer_MEA_acute_network_burst_percentage: CCTE's Neural Acute Assay for Percentage of Network Bursts, Shafer Lab (AID 2284022).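 Further: curves fitted for loss so actives lower network burst percentage.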 Summed up:
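Rat cortical cultures, DIV 13/15; 20 min equilibration, 40 min baseline, compound 0.03-40 uM, 40 min recording, 37 C. Spikes: 300-5000 Hz band-pass, threshold 8x rms noise. Readout: % change in network-burst spike fraction; loss direction vs DMSO.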

In experiment [16] the target is Estrogen receptor (Homo sapiens) (UniProt P03372). In words: CCTE_Deisenroth_AIME_96WELL_LUC_Active: CCTE's 96-well Estrogen Receptor Transactivation Assay with AIME metabolic competence (ERTA luciferase; metabolism positive), Deisenroth Lab (AID 2284023; active means hit-call score of the fitted dose curve at least 0.9, where 1 is the maximum). Summed up: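 Metabolism-positive mode: induced rat hepatic S9 in alginate microspheres conditions test solutions (0.002 - 200 uM, 10 points) for 2 hours. VM7Luc4E2 ER luciferase reporter cells then exposed 24 h; positive-direction fit against 17beta-estradiol, n=4 typical.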

Experiment [17] shares this target. In words: CCTE_Deisenroth_AIME_96WELL_LUC_Inactive: CCTE's 96-well Estrogen Receptor Transactivation Assay without AIME metabolic competence (ERTA luciferase; metabolism negative), Deisenroth Lab (AID 2284025; active means hit-call score of the fitted dose curve at least 0.9, where 1 is the maximum). Summed up: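 Metabolism-negative arm: chemicals (0.002–200 uM, 10 points) incubated 2 h with alginate-water microspheres, then medium moved onto VM7Luc4E2 cells for 24 h luciferase read-out. Positive direction vs 17beta-estradiol; n≥4 experiments.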

Experiment [18] can be described thus: CCTE_Shafer_MEA_acute_cross_correlation_HWHM: CCTE's Neural Acute Assay for Cross Correlation at Half Width at Half Maximum, Shafer Lab (AID 2284026).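 Further: percent change per well from pre-dose baseline in spike cross-correlogram half width; hits are a decrease in cross-correlogram half width relative to DMSO.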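 On outcome: spontaneous network firing of rat primary cortical neurons on multiwell microelectrode arrays.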 Summed up: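 Read-out: half width at half maximum of action-potential cross-correlogram, percent change versus pre-treatment baseline, fitted in loss direction against DMSO. Rat cortical cultures, DIV 13 or 15, dosed 0.03-40 uM, 40-min recordings at 37 C.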

Experiment [19] is described as follows: CCTE_Shafer_MEA_acute_synchrony_index: CCTE's Neural Acute Assay for Synchrony, Shafer Lab (AID 2284027).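 Further: network synchrony index of spontaneous spiking in primary rat cortical neurons on MEAs; fitted for loss of signal so actives lower synchrony relative to DMSO.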 Summed up:
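The synchrony index is taken as percent change per well between a 40 min baseline and a 40 min recording with compound (0.03–40 uM), at 37C. Rat cortical cultures on multiwell MEAs at DIV 13 or 15, spike threshold 8× rms noise.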

Experiment [20] is described as follows: CCTE_Deisenroth_AIME_96WELL_CTox_Active: Cytotoxicity Assessment (CTOX) in CCTE's 96-well Estrogen Receptor Transactivation Assay with AIME metabolic competence (metabolism positive), Deisenroth Lab (AID 2284028; active means hit-call score of the fitted dose curve at least 0.9, where 1 is the maximum). Summed up:
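Cytotoxicity in VM7Luc4E2 breast cells after 24 h exposure to medium from a 2 h metabolic pre-incubation with induced rat hepatic S9 in alginate microspheres; fluorescent live-cell protease readout, 10-point series 0.002–200 uM, n=4.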

Estrogen receptor (Homo sapiens), sequence (P03372 whole entry, looked up): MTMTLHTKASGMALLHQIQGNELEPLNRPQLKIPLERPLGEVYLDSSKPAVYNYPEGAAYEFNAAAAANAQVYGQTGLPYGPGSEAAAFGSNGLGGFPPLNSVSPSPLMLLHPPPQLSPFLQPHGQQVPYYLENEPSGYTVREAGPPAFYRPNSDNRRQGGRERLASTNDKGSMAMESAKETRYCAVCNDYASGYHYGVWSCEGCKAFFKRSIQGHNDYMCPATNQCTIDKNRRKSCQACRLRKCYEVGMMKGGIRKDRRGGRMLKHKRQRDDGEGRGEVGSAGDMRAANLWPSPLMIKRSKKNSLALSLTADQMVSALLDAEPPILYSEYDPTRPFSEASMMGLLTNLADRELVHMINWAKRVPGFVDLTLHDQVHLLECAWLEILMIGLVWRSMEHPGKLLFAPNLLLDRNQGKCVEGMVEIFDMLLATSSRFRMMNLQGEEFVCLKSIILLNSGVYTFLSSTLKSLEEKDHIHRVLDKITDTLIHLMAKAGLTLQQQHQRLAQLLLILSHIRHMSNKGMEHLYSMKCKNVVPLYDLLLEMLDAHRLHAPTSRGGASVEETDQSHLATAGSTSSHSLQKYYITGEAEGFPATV

For the compound `CC1(C)C(C=C(Cl)Cl)C1C(=O)OC(C#N)c1cccc(Oc2ccccc2)c1` (configuration not stated), the compound was classed as inactive in experiment [1], in experiment [2], in experiment [3], in [4], in experiment [5] and in [6]. The outcome in experiment [7], in [8], in [9], in experiment [12], in [13] and in experiment [16] was inactive. In addition, the compound was called inactive in experiment [18] and in experiment [20]. Also, the AC50 was 4.16 µM (active) in experiment [10]; 1.57 µM (active) in experiment [11]; 0.622 µM (active) in experiment [14]; 1.94 µM (active) in experiment [15]; 57 µM (active) in experiment [17]; 3.97 µM (active) in experiment [19].
For `CCCCC(C#N)(Cn1cncn1)c1ccc(Cl)cc1` (configuration not stated), the result in experiment [1], in experiment [2], in experiment [5], in experiment [6] and in experiment [7] was inactive.
Turning to `Cc1c(COC(=O)[C@@H]2[C@H](/C=C(\Cl)C(F)(F)F)C2(C)C)cccc1-c1ccccc1`, the result in experiment [1], in [2], in [3], in experiment [4], in experiment [5] and in [6] was inactive. Also, the call in experiment [7], in [8], in [9], in experiment [10], in [12] and in experiment [13] was inactive. In addition, the compound was called inactive in experiment [14]. Besides, the AC50 was 0.756 µM (active) in experiment [11], 0.225 µM (active) in experiment [15], 2.29 µM (active) in [18] and 0.786 µM (active) in experiment [19].
Take `CCCC(=NOCC)C1=C(O)CC(CC(C)SCC)CC1=O` (configuration not stated): the AC50 in [3] is 11.1 µM (active); in experiment [4] it was 11.1 µM (active); in [9] it was 29.1 µM (active); in experiment [11] it was 27.7 µM (active); in [13], 20.1 µM (active); in experiment [18] it was 30.7 µM (active). Besides, the AC50 in [19] was 28.2 µM (active). Also, the result in [5], in [6], in experiment [8], in experiment [10], in [12] and in experiment [14] was inactive. In addition, in [15], the call was inactive.
On to `COP(=S)(OC)SCn1nnc2ccccc2c1=O`, for which the compound was classed as inactive in experiment [3], in experiment [4], in [5], in experiment [6], in experiment [7] and in [8]. Also, the compound was called inactive in experiment [9], in experiment [10], in [11], in experiment [12], in experiment [13] and in [14]. Moreover, the compound was classed as inactive in experiment [15], in [18] and in experiment [19]. Besides, the AC50 in experiment [13] was 24.1 µM (active).
Take `OC(c1ccc(Cl)cc1)(c1ccc(Cl)cc1)C(Cl)(Cl)Cl`: the AC50 is 1.83 µM (active) in [3]; 2.15 µM (active) in experiment [4]; 38.6 µM (active) in experiment [5]; 2.08 µM (active) in experiment [8]; 4.81 µM (active) in [11]; 20 µM (active) in experiment [14]. The AC50 in experiment [15] was 20 µM (active); in [18], 5.32 µM (active); in [19], 8.65 µM (active). The outcome in [6], in [7], in experiment [9], in [10], in experiment [12] and in experiment [13] was inactive.
For `O=C(Nc1ccccc1-c1ccc(Cl)cc1)c1cccnc1Cl`, the compound was called inactive in experiment [3], in experiment [4], in experiment [5], in experiment [6], in experiment [7] and in experiment [8]. Besides, the result in experiment [9], in [10], in experiment [12], in [13], in experiment [14] and in experiment [15] was inactive. In addition, the AC50 in experiment [11] was 28.5 µM (active); in [18] it was 23.5 µM (active); in [19] it was 25.3 µM (active).
On to `CCCN(CC)CC1COC2(CCC(C(C)(C)C)CC2)O1` (configuration not stated), for which the result in experiment [3], in experiment [4], in [5], in experiment [6], in [7] and in experiment [8] was inactive. The outcome in experiment [9], in [10], in [11], in experiment [12], in experiment [13] and in experiment [14] was inactive. Moreover, the call in experiment [15], in experiment [18] and in experiment [19] was inactive.
